The record followed here is PubChem BioAssay AID371 (SRMLSC, 2006).

The whole screen tested about 3,300 compounds, of which about 280 (8.5%) were called active. The list comes from a sample in which actives are over-represented; it also holds similar structures and randomly drawn compounds. Values without a mark were called inactive.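 Rule for the calls: active = mean growth inhibition over the two runs of 50% or more; inactive = mean growth inhibition under 50%.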

This experiment in a line: A549 NSCLC cell proliferation inhibitors – ATP luminescence, human non-small cell lung line, primary screen (AID 371).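 Note: compound exposure lasted 72 h before the ATP read; 0% = untreated cell signal and 100% = no luminescence left.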 Conditions: at 10 µM, hits give high values.
As for `COC(=O)C(O)(c1c[nH]c2ccccc12)C(F)(F)F` (stereo not given), the growth inhibition is 0.63%.

Consider `CC(=O)OC1N=C(c2ccccc2)c2ccccc2NC1=O` (stereo not given), for which the growth inhibition is -5.27%.

On to `CCN(CC)CCN=C(C)c1c(O)n(-c2ccccc2OC)c(=O)[nH]c1=O`, for which the growth inhibition is -2.11%.

On to `CCCCCCn1c(O)c(C=NCCCn2ccnc2)c(=O)[nH]c1=O`, for which the growth inhibition is 7.84%.

For the compound `CN1C[C@H](CNC(=O)OCc2ccccc2)C[C@@H]2c3cccc4c3c(cn4C)C[C@H]21`, the growth inhibition was 94.7% (active).

For the compound `O=c1[nH]c(=O)n(-c2cccc3ccccc23)c(O)c1C=NCCCn1ccnc1`, the growth inhibition was -5.79%.

Turning to `COc1cccc(-n2c(O)c(C=NCCN3CCOCC3)c(=O)[nH]c2=O)c1`, the growth inhibition is -0.53%.

`CCc1nc(N2CCNCC2)c(C#N)c2c1CSC(C)(C)C2`: the growth inhibition is 49.5%.

With `CCN(CC)c1ccc(N=Cc2c(O)n(-c3cc(OC)ccc3OC)c(=O)[nH]c2=O)cc1`, the growth inhibition is 26.8%.

On to `C=CCOC(=O)C1=C(C)OC(N)=C(C#N)C12C(=O)N(CN1CCOCC1)c1ccccc12` (stereo not given), for which the growth inhibition is 0.76%.

`CCCCc1nc(N2CCNCC2)c(C#N)c2c1CSC(C)(C)C2`: the growth inhibition is 92% (active).

Regarding `Nc1ncc(P(=S)(N2CCOCC2)N2CCOCC2)s1`, the growth inhibition is 0.52%.

In the case of `COc1ccc2c(c1)c(C(=O)O)c(C)n2CC(C)C`, the growth inhibition is -2.88%.

Take `CC1=NOC2(C)Nc3ncnn3C(c3ccccc3)C12` (stereo not given): the growth inhibition was 6.33%.

In the case of `O=c1[nH]c2ccccc2n1CCCN1CCC(n2c(=O)[nH]c3cc(Cl)ccc32)CC1`, the growth inhibition was 6%.

Regarding `CC[C@@H](CO)NC(=O)[C@@H]1C=C2c3cccc4c3c(cn4C)C[C@H]2N(C)C1`, the growth inhibition was 4.84%.

`O=C(CN1CCN(CCO)CC1)Nc1ccc(Cl)cc1C(=O)c1ccccc1`: the growth inhibition was 13.2%.

Consider `CCOC(=O)[C@]1(C#N)[C@@H]2C=CC(C(C)=O)=CN2[C@@H](C(N)=O)[C@@H]1c1ccsc1`, for which the growth inhibition was 3.86%.

Regarding `O=c1[nH]c2ccccc2n1C1CCN(CCCC(c2ccc(F)cc2)c2ccc(F)cc2)CC1`, the growth inhibition is 93% (active).

Take `CC1(C)CC(n2[nH]c(=O)c3c2NC(=O)CSC3c2ccccc2)CCO1` (stereo not given): the growth inhibition is 3.92%.
